MITF primary: inhibitors of human MITF; O75030; AlphaScreen MITF homodimerization, bead proximity signal; inhibition, % at 2.6 µM; hit rate 0.91% among 650,000; AID 1259374; in the data active = inhibition above about 50%
GPR151 activ: activates the human receptor GPR151 | hit rate 1% among 650,000 | activation, % at 11.2 µM | AID 1508602 | PathHunter beta-arrestin GPR151 cells, luminescence | Q8TDV0; in the data active = activation above about 4.9%
Target sequence (Q8TDV0 whole entry, looked up): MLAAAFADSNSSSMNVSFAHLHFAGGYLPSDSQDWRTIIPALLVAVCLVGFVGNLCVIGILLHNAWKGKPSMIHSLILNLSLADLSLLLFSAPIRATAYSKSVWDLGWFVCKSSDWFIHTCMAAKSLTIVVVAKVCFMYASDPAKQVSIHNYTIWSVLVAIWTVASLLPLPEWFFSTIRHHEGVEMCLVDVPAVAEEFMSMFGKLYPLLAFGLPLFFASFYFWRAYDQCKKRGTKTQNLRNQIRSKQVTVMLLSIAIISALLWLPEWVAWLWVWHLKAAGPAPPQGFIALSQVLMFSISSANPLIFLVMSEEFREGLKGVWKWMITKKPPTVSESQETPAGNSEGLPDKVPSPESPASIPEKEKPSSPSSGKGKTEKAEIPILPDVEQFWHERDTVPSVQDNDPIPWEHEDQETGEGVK
TEAD-YAP block: TEAD-YAP interaction inhibition | HEK-TIYL cells, TEAD-Gal4/YAP UAS-luciferase luminescence | inhibition, % at 9.12 µM | hit rate 1.4% among 640,000; in the data active = inhibition above about 32%
FBW7 act: activators of human E3 ligase FBW7 | AlphaScreen FBW7–phospho-cyclin E peptide binding, activator screen | Q969H0 | hit rate 0.13% among 650,000 | normalized activity (activation), % at 26.1 µM; in the data active = normalized activity above about 1.9%;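 also: purified mutant Fbw7 with reduced substrate affinity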
Each line names hits and unclear results; the compound was inactive in the other large screens. Rows were chosen to be rich in hits. Some 3.4% of all compounds tested hit in one or more screens of this group.

Cc1cc(C)c2c(c1)-c1c(ssc1=S)C(C)(C)N2C(=O)C(C)C	MITF primary 52
CSCCC(=O)N1CCCC(C(=O)Nc2ccc(-c3cccc(F)c3)cc2)C1 (configuration not stated)	none
c1ccc(-c2nc(NC3CC3)c3ncn(-c4ccccc4)c3n2)cc1	none
O=C(c1ccc([N+](=O)[O-])c(Cl)c1)N1CCN(Cc2ccc3c(c2)OCO3)CC1	TEAD-YAP block 51
c1ccc(CNc2nc(Nc3cnccn3)nc3nc[nH]c23)cc1	FBW7 act 10.7
O=C(c1ccc(-c2nc3ccccc3s2)s1)N1CCCC1	TEAD-YAP block 88.7
O=C(CSc1nc2ccccc2o1)NCCc1ccccc1	none
Cc1noc(C)c1-c1nc2ncnc(Nc3ccc(N4CCOCC4)cc3)c2[nH]1	TEAD-YAP block 32.6
COc1ccccc1C(NC(=O)C1CCCCC1)c1ccc2cccnc2c1O (configuration not stated)	TEAD-YAP block 61
COc1ccc2cc3c(N)nn(C(=O)c4cc(OC)c(OC)c(OC)c4)c3nc2c1	TEAD-YAP block 50.9
Oc1ccc(/C=N/N2CCN(Cc3ccccc3)CC2)cc1O	none
O=C(c1cc(-c2cccnc2)nc2ccc(Cl)cc12)N1CCN(c2ncccn2)CC1	none
CCOC(=O)C(=N\O)/C(C)=N/NC(=O)CC#N	MITF primary 71
O=C(c1cccs1)N1CCN(c2nc(N3CCCC3)nc(-n3ccnc3)n2)CC1	none
CCn1ncc(NC(=S)Nc2ccccc2C(F)(F)F)c1C(N)=O	none
Cc1c(Br)c(O)c(Br)c2sc(=O)oc12	MITF primary 78.8
NC(=O)C(=O)N/N=C/c1ccc(OC(F)F)cc1OC(F)F	none
Cc1ccc(-c2nnn(CC(=O)Nc3ccccc3-c3ccc(C)o3)n2)cc1	none
O=C(CSc1ncn[nH]1)Nc1ccc(-c2nc3ccccc3s2)cc1	TEAD-YAP block 53
O=C1CCCN1CCCNc1nc(N2CCCC2CO)nc2c1ncn2-c1ccsc1 (configuration not stated)	TEAD-YAP block 42
Cc1ncn(-c2ccc(Nc3ncc(Cl)c(Nc4ccccc4-c4ncn(C)n4)n3)cc2)n1	none
CCCCOc1ccc(C(=O)N2CCN(c3ccc(-c4noc(C)n4)cn3)CC2)cc1	none
CN1C(=O)/C(=C/C2=Cc3ccccc3OC2)SC1=S	none
COc1cc(NC(=O)c2cccc(-c3ccc(C(=O)NC4CC4)cc3)n2)cc(OC)c1OC	TEAD-YAP block 34
CCOc1cc(C2C(C(=O)OC)=CN(Cc3ccc(OC)c(OC)c3)C=C2C(=O)OC)ccc1O	TEAD-YAP block 48
O=C(COc1ccc(S(=O)(=O)NC2CCCCC2)cc1)NC1CCCCCC1	TEAD-YAP block 35
Cc1ccc2[nH]c(=O)c(CN(CC3COCCO3)C(=O)Nc3ccccc3Cl)cc2c1 (configuration not stated)	TEAD-YAP block 37
NC(=O)C1CCN(C(=S)NC(=O)c2ccc(Cl)cc2)CC1	FBW7 act 2.3
COc1ccc(C(=O)CC2(O)C(=O)Nc3c(Br)cc(C)cc32)cc1 (configuration not stated)	none
CC(=O)Nc1ccc(NC(=O)c2cnc(-c3ccc(C(N)=O)cc3)s2)cc1	none
c1ccc2[nH]c(CNc3nc(N4CCN(Cc5ccc6c(c5)OCO6)CC4)nc4c3ncn4-c3ccsc3)nc2c1	TEAD-YAP block 85
Cn1c(SCC(=O)Nc2cccc(Cl)c2)nnc1-c1ccccc1N	none
Cc1ccc(NC(=O)C(=O)NCC2CCCN2S(=O)(=O)c2cccs2)cc1C (configuration not stated)	none
CN(Cc1c(F)cccc1Cl)C(=O)CCl	TEAD-YAP block 42.1
O=C(CN1c2cccc3cccc(c23)S1(=O)=O)Nc1ccc(F)c(F)c1	none
Nc1ccc(-c2nc3ccc(N)cc3s2)cc1	none
CC(=O)Nc1ccc(Nc2nc(-c3ccc(C(N)=O)cc3)nc3c2ncn3-c2ccsc2)cc1	TEAD-YAP block 39
Cc1ccc(/C=C2/SC(N3CCC(C)CC3)=NC2=O)o1	none
O=C(Cc1ccc(F)cc1)N/N=C/c1c(O)n(-c2ccccc2Cl)c(=O)c2ccccc12	TEAD-YAP block 60
CN1CCc2[nH]c3ccc(F)cc3c2C1	none
O=C(O)CCCCCN1C(=O)/C(=C\c2ccco2)SC1=S	TEAD-YAP block 36.9
N#C/C(=C\c1ccc(Sc2ncccn2)c([N+](=O)[O-])c1)C(=O)NC1CCCCC1	none
COc1ccc(OC)c(-n2c(CNC(=O)c3ccc(S(=O)(=O)N(C)C)cc3)nnc2SCC(=O)Nc2cccc(C)c2)c1	none
COc1ccccc1-n1c(SCC(=O)Nc2ccccc2F)nnc1-c1cccnc1	TEAD-YAP block 58
O=C(CCNc1c(N2CCCC2)c(=O)c1=O)Nc1ccc(F)c(Cl)c1	none
COC(=O)/C=C\C(=O)Nc1ccc(Br)c(C)c1	TEAD-YAP block 47
N#CCCn1cc(CNCc2ccccc2)c(-c2ccc(F)cc2)n1	none
COc1ccc(CC(=O)Nc2cc3cc(-c4cn[nH]c4)ccc3cn2)cc1	TEAD-YAP block 95.9
CC(=O)c1ccc2c(c1)C1C=CCC1C(c1ccc(Br)cc1)N2 (configuration not stated)	none
COc1cc(OC)c(OC)cc1/C=C1\SC(N2CCOCC2)=NC1=O	none
